Hits are enriched below; roughly 4.2% of the tested compounds scored in any of these assays.
esBAF inh – Bmi1 luciferase reporter increase in mESCs, primary screen, esBAF inhibitor project, mouse ES cells, Bmi1 luciferase knock-in, single point. 24 h; 100% = twice the neutral-well signal. hit rate 2% among 350,000. reporter increase, % at 12.5 µM; in the data active = activation above about 40%; inconclusive = no clear call, values can overlap the other calls;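 also: 0% = median of the plate's neutral control wells and 100% = double that signal; a rise in the Bmi1 reporter signal indicates esBAF inhibition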
hgDAF12 agonist – H. glycines DAF-12 receptor agonists, primary screen, cell-based, luminescence, HEK293, GAL4 fusion, UAS-luciferase; HEK293 GAL4-hgDAF12 UAS-luciferase reporter, agonist luminescence; normalized to butyrate control; activation, % at 6.8 µM; Nuclear hormone receptor DAF-12 (Heterodera glycines), GAL4 fusion; hit rate 1.8% among 370,000;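 active = activation above a cutoff set at the mean of all screened compounds plus 3 SD, cut at about 10% in these data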;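 also: 0% = DMSO wells and 100% = sodium butyrate wells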
hcDAF12 agonist – H. contortus DAF-12 nuclear receptor activators, primary screen, cell-based, luminescence, HEK293, lit1-tk-luc reporter; activation, % at 6.8 µM; HEK293 hcDAF-12 lit1-tk-luc reporter; 0% DMSO, 100% Δ7-dafachronic acid; hit rate 1.4% among 370,000;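 active = activation above the mean of all tested compounds plus 3 SD, cut at about 5.5% in these data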;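 also: 100% = response to 3 µM Δ7-dafachronic acid high control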
DAX1 inh – DAX1 (NR0B1) inhibitors on StAR promoter, primary screen, cell-based, luminescence, SF-1 (NR5A1), full-length DAX-1; HEK293T StAR-luciferase reporter, SF-1/DAX-1 repression relief; inhibition, % at 6.8 µM; hit rate 1.1% among 370,000;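 active = inhibition above the mean over all tested compounds plus 3 SD, cut at about 3.6% in these data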;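 also: 0% = DAX-1 cells with DMSO and 100% = cells lacking DAX-1 with DMSO; higher inhibition means more luminescence from relief of DAX-1 repression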
Wnt bcat act – Wnt/beta-catenin pathway activators, primary screen, cell-based, plate reader, single point; Wnt/beta-catenin reporter cell assay, activator; activation, % at 9.35 µM; hit rate 1.2% among 300,000; AID 743398, 2014; in the data active = activation above about 30%, passing the limit was not always enough; inconclusive = no clear call, values can overlap the other calls;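 also: 0% = neutral control wells and 100% = positive control wells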
ssDAF-12 act – S. stercoralis DAF-12 nuclear receptor activators, primary screen, cell-based, luminescence, HEK293, GRIP1 co-expression, lit1-tk-luc. Nuclear hormone receptor DAF-12 (Strongyloides stercoralis). HEK293 ssDAF-12/GRIP1 lit1-tk-luc reporter; % of 3 µM dafachronic acid response. activation, % at 6.8 µM. hit rate 1% among 370,000. AID 652126, 2013;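 active = activation above the mean over all tested compounds plus 3 SD, cut at about 0.9% in these data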;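 also: 0% = DMSO-only wells and 100% = 3 µM delta7-dafachronic acid wells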
The depositor's hits bear a star; ? = inconclusive; / = no result given.

SMILES | esBAF inh | hgDAF12 agonist | hcDAF12 agonist | DAX1 inh | Wnt bcat act | ssDAF-12 act
CO[C@H]1CN(C)C(=O)c2cc(NS(=O)(=O)c3cn(C)cn3)ccc2OC[C@H](C)N(CC2CC2)C[C@@H]1C | -3 | / | / | / | / | /
COc1ccc(O)c(-c2cc(-c3cccs3)[nH]n2)c1 | 30 | 10 | 5.8* | 0 | 0 | 1.1*
O=C(c1cc2cc3ccc(Cl)cc3nc2o1)N1CCCCCC1 | 32 | / | / | / | / | /
Cc1noc(C)c1NC(=O)N(C)C[C@H]1OCCCC[C@@H](C)Oc2ccc(NC(=O)c3ccccc3)cc2C(=O)N([C@@H](C)CO)C[C@H]1C | 1 | / | / | / | / | /
O=C(NNS(=O)(=O)c1ccccc1)C1CCN(S(=O)(=O)c2ccccc2)CC1 | 2 | 0 | -2 | -1 | 42* | -1
COc1ccccc1CNC(=O)C[C@@H]1C[C@@H]2c3cc(NS(C)(=O)=O)ccc3O[C@@H]2[C@H](CO)O1 | 2 | / | / | / | / | /
O=C(/C=C/c1ccco1)NC(=S)Nc1ccccn1 | 46* | 8 | 0 | 2 | 42* | 0
Cc1ccc(O)c(CNc2ccccn2)c1 | 64* | 2 | -1 | 0 | / | -1
CCOCC(=O)Nc1nc2ccc(OCC)cc2s1 | 7 | 11* | 3 | 1 | 46* | -1
CC(NC(=O)c1noc2c1CCCCC2)c1ccccc1 (stereo not given) | 45* | 2 | 0 | 1 | 0 | 0
CN(C)c1ccc(/C=C/C(=O)c2ccccc2)cc1[N+](=O)[O-] | 62* | 4 | 1 | 1 | 34* | -1
O=C(Nc1nnc(C(F)(F)F)s1)c1cccnc1 | 9 | 6 | 5.6* | 2 | / | 0
Cn1ccc2cc(NC(=O)Nc3cccnc3)ccc21 | 56* | 4 | 1 | 1 | 13 | 0
COc1ccc(C2=NNC(=O)CC2)cc1 | / | 0 | 0 | 0 | -6 | -1
CCc1nc2c(c(=O)c3ccccc3n2C)c(=O)n1-c1ccc(F)cc1 | 10 | -2 | 2 | 1 | / | 0
O=C(CC(SCc1ccco1)c1ccc(O)cc1)c1cccs1 (stereo not given) | 71* | 8 | 1 | 2 | / | -1
COc1ccc(Cl)cc1NC(=O)Nc1ccc(Br)cn1 | 0 | 3 | 6.0* | 0 | / | 1
Cn1ncc(Cl)c1C(=O)Nc1ccc2c(c1)OCO2 | 17 | 4 | 6.3* | 1 | 1 | 0
O=C(O)C[C@@H]1C[C@H]2c3cc(NC(=O)Nc4ccc(C(F)(F)F)cc4)ccc3O[C@H]2[C@H](CO)O1 | 5 | / | / | / | / | /
O=C(O)C1=C[C@@H](c2ccc3c(c2)OCO3)C[C@@H](OCc2ccc(CO)cc2)O1 | -3 | 0 | 0 | 0 | 0 | -1
C=CCNC(=O)c1ccc2c3n(nc2c1)-c1ccc(Cl)cc1CO3 | 53* | 10 | 1 | 2 | 44* | -1
Cn1c(SCC(=O)c2ccccc2)nnc1-c1cccs1 | 68* | 7 | 1 | 1 | ? | -1
C[C@@H]1CN([C@@H](C)CO)C(=O)c2ccccc2-c2ccccc2CO[C@H]1CN(C)C(=O)Nc1ccc2c(c1)OCO2 | 16 | / | / | / | / | /
CCC(=O)Nc1ccc2c(c1)OC[C@@H](C)N(C(=O)Cc1cccnc1)C[C@@H](C)[C@H](OC)CN(C)C2=O | 1 | / | / | / | / | /
C[C@H]1CN([C@@H](C)CO)C(=O)c2cccc(NC(=O)C3CCCCC3)c2O[C@@H]1CN(C)S(=O)(=O)c1ccc(Cl)cc1 | -1 | / | / | / | / | /
SMILES | esBAF inh | hgDAF12 agonist | hcDAF12 agonist | DAX1 inh | Wnt bcat act | ssDAF-12 act
C[C@H](CO)N1C[C@H](C)[C@H](CN(C)Cc2cccc(C(F)(F)F)c2)Oc2ncc(C#Cc3ccccc3)cc2C1=O | 0 | / | / | / | / | /
O=C(COc1cc(F)ccc1[N+](=O)[O-])N1N=C(c2cccs2)CC1c1ccco1 (stereo not given) | 19 | -1 | 1 | 0 | 5 | -1
Cc1ccc(CCNC(=O)C2CCN(S(=O)(=O)N3CCC4(CC3)OCCO4)CC2)cc1 | 2 | 1 | 6.0* | 0 | -1 | -2
COc1ccc2c(c1)CC/C2=N\OC(=O)c1ccccc1C | / | 9 | 2 | 1 | 3 | 2.1*
CCOc1ccc2oc(C(=O)NNC(=O)c3ccccc3O)c(C)c2c1 | 48* | 4 | 3 | 1 | -4 | 0
CCCNC(=O)C[C@H]1C[C@H]2c3cc(NC(=O)Nc4ccccc4)ccc3O[C@H]2[C@H](CO)O1 | 5 | / | / | / | / | /

Source: PubChem BioAssay
